Assay results: PubChem BioAssay AID1851 (National Center for Advancing Translational Sciences (NCATS), 2009)
“And” between values parts separate entries of the source, which are not always exact repeats. Equal values may be shown once. The whole screen tested about 16,000 compounds, of which about 5,700 (36%) were called active. Inconclusive results (about 24%) are left out. Calls follow the shape of the dose curve; as a rule, active = well fitted curve in the direction sought with a large enough effect; inconclusive = small, poorly fitted or top-dose-only effect, or effect the other way; inactive = no such curve, though single readings can be large or run the other way. The list shows a part of the results.

Biological target: Cytochrome P450 1A2 (Homo sapiens) (UniProt P05177)
Test: Cytochrome panel assay with activity outcomes
Settings: recombinant CYP, pro-luciferin dealkylation, luminescence, p450-cyp1a2; series mostly up to 57.1 µM
% is scaled to controls: 0 for no effect and ±100 for the full control effect.

Cytochrome P450 1A2 (Homo sapiens), sequence (P05177 whole entry, looked up): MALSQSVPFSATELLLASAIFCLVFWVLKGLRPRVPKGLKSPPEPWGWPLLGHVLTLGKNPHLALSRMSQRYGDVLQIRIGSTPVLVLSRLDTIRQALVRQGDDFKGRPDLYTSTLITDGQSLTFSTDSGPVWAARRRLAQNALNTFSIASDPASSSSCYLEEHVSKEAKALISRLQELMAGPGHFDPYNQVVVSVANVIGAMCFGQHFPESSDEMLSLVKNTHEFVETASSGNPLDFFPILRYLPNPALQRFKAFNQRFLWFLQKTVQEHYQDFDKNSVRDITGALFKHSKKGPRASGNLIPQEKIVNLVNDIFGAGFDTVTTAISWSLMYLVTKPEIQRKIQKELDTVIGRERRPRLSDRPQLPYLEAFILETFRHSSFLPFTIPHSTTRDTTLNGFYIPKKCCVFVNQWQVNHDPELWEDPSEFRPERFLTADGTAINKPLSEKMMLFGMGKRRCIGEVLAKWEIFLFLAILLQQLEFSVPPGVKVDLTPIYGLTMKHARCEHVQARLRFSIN

SMILES	AC50	activity, negative = inhibition
Cn1c(=O)c(-c2cccc(C#N)c2)nc2cnc(Oc3ccccc3)nc21	1.58 µM (active)	–
CCOC(=O)c1c(C)oc2c1c(C=NC1CCS(=O)(=O)C1)c(O)c1ccccc12 (stereo not given)	1.26 µM (active)	–
COc1ccc(C(=O)N2CCCCC2)cc1S(=O)(=O)Nc1ccccc1	inactive	–
O=C(Oc1ccc2ccccc2c1Br)N1CCCCCC1	4.47 µM (active)	–
CS(=O)(=O)N(CC(=O)Nc1cccc(F)c1)c1cccc([N+](=O)[O-])c1	inactive	–
O=C(CSc1ccccc1)Nc1ccc(NC(=O)c2ccco2)cc1	inactive	–
O=S(=O)(Nc1cccnc1Cl)c1ccc2c(c1)OCCO2	inactive	–
COc1ccc(C(=O)Nc2ccc(Cl)cn2)cc1Cl	0.631 µM (active)	–
CC(CCc1ccccc1)NC(=O)/C=C/c1ccccc1 (stereo not given)	12.6 µM (active)	–
N=C(N)SCc1nc2ccccc2c(=O)n1-c1ccccc1Cl	1.26 µM (active)	–
CC(C)=NOCc1ccc(-c2cn([C@@H]3COC[C@@H]3O)nn2)cc1	–	-5.29% [at 11.4 µM] (inactive)
CCOC(=O)CSc1n[nH]c(NC(=O)c2cccc(C)c2)n1	15.8 µM (active)	–
O=C(CCN1C(=O)C2C3C=CC(C3)C2C1=O)Nc1c(F)cccc1F (stereo not given)	inactive	–
CN(C)S(=O)(=O)c1cc([N+](=O)[O-])ccc1N1CCCCCC1	14.1 µM (active)	–
CC(C)COP(=O)(OCC(C)C)C(O)c1ccccc1F (stereo not given)	inactive	–
CC(NC(=O)Cc1ccc(F)cc1)c1ccccc1 (stereo not given)	inactive	–
Cc1cc(C)n(C(=O)c2cc3ccccc3c(=O)o2)n1	7.08 µM (active)	–
N[C@@H](C(=O)O)[C@H](CC(=O)O)c1ccc(Cl)cc1	inactive	–
O=C(Nc1ccccc1)N1CC[C@@]2(CCCN(C(=O)c3cnccn3)C2)C1	inactive	–
c1ccc(Nc2ncnc3ccc(-c4ccc5c(c4)OCO5)cc23)cc1	0.251 µM (active)	–
C#CCCCO/N=C1/[C@H]2O[C@@H]2[C@@H](O)[C@H]2[C@H]1CCn1c(=O)n(Cc3cc4c(cc3Cl)OCO4)c(=O)n12	–	1.39% [at 11.4 µM] (inactive)
O=C(O)c1cc(S(=O)(=O)N2CCCCC2)ccc1F	inactive	–
Cc1ccccc1-c1nc(N2CCOCC2)c2ccccc2n1	2 µM (active)	–
COc1cccc(NC(=O)C2c3cc(OC)c(OC)cc3C(=O)N(C)C2c2cccnc2)c1 (stereo not given)	inactive	–
COc1ccc(C2CC(C(F)(F)F)n3nc(C(=O)N(C)Cc4cn(C)nc4C)c(Cl)c3N2)cc1 (stereo not given)	inactive	–

SMILES	AC50	activity, negative = inhibition
CC(=O)N1CCC2(CC1)CCN(c1ccncc1)CC2	inactive	–
Cc1nc2c(OCc3ccccc3)cccn2c1CC#N	0.398 µM (active)	–
CCc1cc2c(=O)n(-c3ccccc3)c(=S)[nH]c2s1	inactive	–
Cc1cccc(/C=N\Nc2cn[nH]c(=O)c2Cl)c1	5.01 µM (active)	–
CCN(CC)CCOC(=O)c1cc(Cl)c(N)cc1OC	12.6 µM (active)	–
COc1ccc(NC(=O)C2(c3ccc(NC(=O)c4ccc(C)cc4)cc3)CCCC2)cc1	inactive	–
COc1nc(N)nc2c1ncn2[C@@H]1C[C@H](O)[C@@H](CO)O1	–	-7.83% [at 11.4 µM] (inactive)
CC(C)(C)OC(=O)N1CCCC1C(=O)NCCc1ccccc1 (stereo not given)	inactive	–
Cc1ccccc1C(=O)N1CCN(c2ccc([N+](=O)[O-])c(N3CCOCC3)c2)CC1	inactive	–
CC(=O)NC1(c2ccc(F)cc2)CCN(C(=O)Nc2ccc(F)cc2F)CC1	inactive	–
OCCNCCCOc1cccc(Cl)c1Cl	0.2 µM (active)	–
COc1ccccc1CNc1cc(-c2ccccc2OC)ncn1	2.51 µM (active)	–
O=C(O)CC[C@@H](NC(=O)c1ccccc1C(=O)O)C(=O)O	inactive	–
COc1cccc(Cn2c(=O)cnc3cnc(OCc4ccccc4)nc32)c1	12.6 µM (active)	–
CCCc1cc2c(cc1NC(=O)c1ccccc1Cl)OCO2	2.51 µM (active)	–
Cc1ccc(-c2ccc(/C=N\NC(=O)c3cc4c(ccc5ccccc54)o3)o2)cc1[N+](=O)[O-]	22.4 µM (active)	–
O=C(c1ccco1)N1CCC2(CCN(Cc3nccs3)CC2)CC1	inactive	–
O=C(c1csnn1)N1CCC2(CCN(Cc3nccs3)CC2)CC1	inactive	–
C#CCCCO/N=C1/C[C@@H](O)[C@@H](O)[C@@H]2[C@@H]3C(=O)N(CCC(=O)OCC)C(=O)[C@H]3CC[C@@H]12	–	-0.481% [at 11.4 µM] (inactive)
COc1cc(/C=C\c2ccc(OC)cc2OC)cc(OC)c1	0.794 µM (active)	–
CN1CCC2(CC1)CCN(S(=O)(=O)c1ccccc1)CC2	inactive	–
N#Cc1cccc(NC(=O)N2CC[C@@]3(CCCN(C(=O)c4ccco4)C3)C2)c1	inactive	–
NC(=O)C(=O)O	inactive	–
COc1ccc(-c2cc(C(F)F)nc(-n3nc(C)cc3C)n2)cc1	1.78 µM (active)	–
Cc1c(N(C)CS(=O)(=O)O)c(=O)n(-c2ccccc2)n1C	inactive	–

SMILES	AC50	activity, negative = inhibition
COC(=O)N1CCC2(CC1)CCN(c1cccc(-c3ccccc3)c1)CC2	inactive	–
Cc1nc2ccc(S(=O)(=O)NC(CC(C)C)C(=O)O)cc2s1 (stereo not given)	inactive	–
O=C(CCc1ccccc1)Nc1nncs1	10 µM (active)	–
CCOc1ccccc1NC(=O)CN1CCC(NC(=O)c2ccccc2)CC1	inactive	–
O=C(O)Cc1cc(Cl)ccc1O	–	-16.6% [at 11.4 µM] (inactive)
COc1ccc(Nc2ncc3c(n2)CC(c2ccc(C)cc2)CC3=O)cc1 (stereo not given)	14.1 µM (active)	–
Cc1ccc(/C=N/NC(=O)C2CCN(Cc3ccc(F)cc3Cl)CC2)o1	inactive	–
COc1ccc(C(=O)N2CCC3(CCCN(Cc4ccccc4OC)C3)CC2)cc1	inactive	–
C[C@@H](c1ccccc1)N1C(=O)[C@H]2[C@@H]3[C@H](O)C=CC(=O)[C@H]3CC[C@H]2C1=O	–	-9.41% [at 11.4 µM] (inactive)
C(=N\Nc1nc(Nc2ccccc2)nc(N2CCOCC2)n1)/c1c[nH]c2ccccc12	10 µM (active)	–
O=C(c1cccc(F)c1)N1CCC2(CC1)CN(c1ccc(-c3ccccc3)cc1)C2	inactive	–
CC1=C(C(=O)O)N2C(=O)[C@@H](NC(=O)[C@@H](N)C3=CCC=CC3)[C@@H]2SC1	inactive	–
Cc1ccc(NNS(=O)(=O)c2ccc(C)cc2)cc1	2.82 µM (active)	–
Cc1nc2ccccn2c1/C(O)=C1\C(=O)C(=O)N(CCN2CCOCC2)C1c1cccnc1 (stereo not given)	inactive	–
COc1ccccc1CCn1c(=O)c(-c2cc(F)cc(F)c2)nc2cncnc21	1.58 µM (active)	–
CCOC(=O)C1C(=O)C=C(c2ccc(C)cc2)CC1c1ccco1 (stereo not given)	4.47 µM (active)	–
O=C(O)c1ccc(SSc2ccc(C(=O)O)cn2)nc1	3.16 µM (active)	–
O=C(Nc1ccc(Cl)cc1Cl)c1cccc(N2C(=O)C=CC2=O)c1	12.6 µM (active)	–
CCN1CCN(CCC(=O)Nc2cccc(OC)c2)CC1	inactive	–
CCN(CC)S(=O)(=O)N1CCC(C(=O)NCc2ccc(C)cc2)CC1	inactive	–
Cc1cccc(NC(=O)CSc2nc3ccccc3c3nc(CCc4c(C)n[nH]c4C)nn23)c1	inactive	–
CC[C@]1(c2ncc[nH]2)Cc2ccccc2O1	inactive	–
Cc1nc2ccccc2nc1SCC(=O)N1CCC(C)CC1	3.55 µM (active)	–
CNc1ncnc2c1ncn2[C@H]1C[C@@H](OP(=O)(O)O)[C@H](COP(=O)(O)O)O1	inactive	–
CCn1c(SCC(=O)Nc2nc3ccc(C)cc3s2)nc2c(c1=O)SC(C)C2 (stereo not given)	1.58 µM (active)	–

SMILES	AC50	activity, negative = inhibition
CCSc1nc2c(c(=O)[nH]1)C(c1ccncc1)C(C(=O)OC(C)C)=C(C)N2 (stereo not given)	15.8 µM (active)	–
CSc1nc(C2CC2)cc(-c2cccs2)c1C#N	0.316 µM (active)	–
O=C1C2C3C=CC(C3)C2C(=O)N1/N=C/c1cn(Cc2ccccc2)c2ccccc12 (stereo not given)	15.8 µM (active)	–
Cc1cc(C)c(C#N)c(Oc2ccccc2)n1	3.16 µM (active)	–
CCOc1ccc(C2=Nn3c(nnc3-c3ccco3)SC2)cc1	2 µM (active)	–
O=[N+]([O-])/C=C\c1cc2ccccc2[nH]1	1.26 µM (active)	–
Cc1ccnc(NS(=O)(=O)c2ccc(N)cc2)n1	inactive	–
CCN(CC)c1ccc(NC(=O)CSc2nnc3nc(C)cc(C)n23)cc1	inactive	–
N#Cc1cccc(NC(=O)N2CCC3(CC2)CCN(C(=O)c2csnn2)CC3)c1	inactive	–
CS(=O)(=O)Nc1cccc(-c2ccc3ncnc(NC4CC4)c3c2)c1	0.631 µM (active)	–
COc1ccc(NC(=O)N2CC[C@@]3(CCCNC3)C2)cc1	inactive	–
O=C(NCc1ccc(F)cc1)C(c1ccncc1)N(C(=O)c1csnn1)C1CC1 (stereo not given)	inactive	–
COc1ccc2[nH]c(=O)c(NC(N)=S)nc2c1	3.55 µM (active)	–
CC(C)OCCCN1CN(S(=O)(=O)c2cccc(Cl)c2)c2nc3ccccc3nc21	14.1 µM (active)	–
CC(=O)Nc1nnc(SCc2ccc(F)cc2)s1	10 µM (active)	–
Cc1ccccc1-c1ccc2ncnc(N(C)C)c2c1	0.631 µM (active)	–
Clc1ccc2oc(-c3cccnc3)nc2c1	1.41 µM (active)	–
CC(C)(C)c1cc(/C=C(\C#N)C(N)=S)cc(C(C)(C)C)c1O	12.6 µM (active)	–
O=C1C[C@@H](O)[C@@H](O)[C@H]2[C@@H]3C(=O)N(C[C@@H]4CCCO4)C(=O)[C@@H]3CC[C@H]12	–	-4.6% [at 11.4 µM] (inactive) and -8.21% [at 11.4 µM] (inactive)
Cn1c(=O)[nH]c(=O)c2c1nc(CN1CCOCC1)n2CCCO	inactive	–
CCN(CC)S(=O)(=O)c1ccc(OC)c(NC(=O)c2cc([N+](=O)[O-])ccc2Cl)c1	inactive	–
C=CCNC(=O)c1ccc2nc(-c3ccccc3)c(-c3ccccc3)nc2c1	15.8 µM (active)	–
C=CC[C@@H]1C=C[C@H](O/N=C(\C)CCN2CCc3nc(-c4ccccc4)c(-c4ccccc4)cc3C2)[C@H](CO)O1	–	5.54% [at 11.4 µM] (inactive)
CN1CCC2(CC1)CCN(C(=O)c1ccncc1)CC2	inactive	–
O=C(Nc1ccc(-n2nncc2-c2ccco2)cc1)c1cc2ccccc2oc1=O	inactive	–
